Measurements as given in PubChem BioAssay AID940 (Emory University Molecular Libraries Screening Center, 2007).
Where “and” joins values, the source holds several entries; their conditions need not be identical. Identical values can stand only once. Hit rate of the full screen: of about 260,000 compounds, about 2,200 (0.85%) were called active. For the sample, actives were picked, then their nearest neighbours and some compounds at random. Values without a mark were called inactive.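 How the source made its calls: active means compounds whose cAMP rise, as percent of the full-agonist control response, exceeds 60; inactive means the rest.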

Each molecule was assayed against Prostaglandin E2 receptor EP2 subtype (Homo sapiens) (UniProt P43116) (assay: EP2 receptor modulators, cAMP readout, primary screen, cell-based, HTRF cAMP, PGE2 stimulation (AID 940;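 further: rat C6 glioma line stably carrying human EP2 under a CMV promoter; the protocol text gives 20 µM as final concentration; 100% = response of wells given 1 µM PGE2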)). Conditions: EP2-expressing cells, cAMP HTRF FRET, PGE2 co-stimulation; at 25 µM; hits give high values.
Chain of Prostaglandin E2 receptor EP2 subtype (Homo sapiens) (P43116 whole entry, looked up): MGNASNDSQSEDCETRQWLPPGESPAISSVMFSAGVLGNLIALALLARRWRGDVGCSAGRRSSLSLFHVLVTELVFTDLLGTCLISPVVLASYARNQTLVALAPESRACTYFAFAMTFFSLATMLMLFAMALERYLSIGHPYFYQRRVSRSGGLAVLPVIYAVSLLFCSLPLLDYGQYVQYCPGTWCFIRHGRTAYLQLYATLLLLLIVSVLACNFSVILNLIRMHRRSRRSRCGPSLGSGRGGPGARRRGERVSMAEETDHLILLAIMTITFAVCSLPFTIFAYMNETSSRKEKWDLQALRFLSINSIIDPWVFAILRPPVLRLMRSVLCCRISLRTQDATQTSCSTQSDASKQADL

| Compound | induction |
| --- | --- |
| CC1=CC(C)(C)N(C(=O)CSc2nccn2C)c2cc(C)ccc21 | 43.9% |
| C=CCn1c(SC(C)C(=O)OC)nc2c1c(=O)[nH]c(=O)n2C (stereo not drawn) | -1.3% |
| O=C(COC(=O)c1cccc(Br)c1)Nc1cccc2c1C(=O)c1ccccc1C2=O | -14.5% |
| CC(C(=O)N1CCC(n2nc(-c3ccco3)ccc2=O)CC1)c1ccccc1 (stereo not drawn) | -23.1% |
| CC1(C)C2CCC1(C)C(OC(=O)CCn1ccnc1)C2 (stereo not drawn) | -7.75% |
| COc1cc(-c2nnc(SCC(=O)N3CCC(C)CC3)o2)cc(OC)c1OC | -36.6% |
| CCCc1nn(CC(=O)NC2CC2)c(=O)c2cc3ccsc3n12 | -12% |
| O=C(Nc1ccccc1N1CCCCC1)c1cccc(F)c1 | 66.7% (active) |
| CCOC(=O)c1c(CN2CCOCC2)nc2ccc(Cl)cc2c1-c1ccccc1 | 22.7% |
| CCOc1ccc(/C=N/NC(=O)C(C)Sc2ccccn2)cc1OCC (stereo not drawn) | 13.9% |
| Cc1nn(C(C)C)c(C)c1CN(C)CCOc1ccccc1 | -30.9% |
| Cc1cc(-c2cncnc2C2CCCN(CC(=O)Nc3cc(C)on3)C2)on1 (stereo not drawn) | 0.23% |
| CCOc1ccc2[nH]c(=O)c(C(c3nnnn3CCOC)N3CCN(C)CC3)cc2c1 (stereo not drawn) | -18.3% |
| O=C(N1CCC(n2nnc3ccccc3c2=O)CC1)C1(c2ccccc2)CCCC1 | -7.6% |
| Cc1ccccc1C(=O)Nc1ccc(N2CCCCCC2)cc1 | -79.9% |
| Cc1nc(S(=O)(=O)c2ccc(Cl)cc2)c(N2CCCCC2)o1 | -42.2% |
| Cc1nc(N)[nH]c(=O)c1Oc1cccc(C(F)(F)F)c1 | 22.3% |
| COc1cc(NC(=O)CSc2ncnc3c2sc2nc4cc(C)ccc4cc23)cc(OC)c1 | -7.45% |
| COc1ccc(-c2nnn(CC(=O)Nc3ccc(F)cc3F)n2)cc1OC | -72% |
| CC(C)[C@H](Cn1nc(-c2cccs2)ccc1=O)NC(=O)Cn1cnc2ccccc2c1=O | -6.72% |
| COCCNc1nnc(-c2ccccn2)s1 | -12.4% |
| COC(=O)c1ccc(S(=O)(=O)NCc2ccccc2)n1C | 70.4% (active) |
| COc1cc(CN2CCN(C(=O)c3cc(OC)c(OC)c(OC)c3)CC2)cc(OC)c1O | -32.7% |
| Nc1cc(-c2ccco2)nn(CC(=O)NCc2ccccc2)c1=O | 4.9% |
| Cc1ccc(-c2c(C)[nH]n3c(=O)c4c(nc23)CCC4)cc1 | -89.9% |

| Compound | induction |
| --- | --- |
| CC(C)(C)Oc1ncc(Br)c(OC(C)(C)C)n1 | 31.4% |
| CSc1nc2nc(-c3cccc(C(F)(F)F)c3)ccn2n1 | 27.7% |
| Cc1cccc2cc(CN(Cc3cccs3)Cc3nnnn3C3CCCCC3)c(=O)[nH]c12 | 70.9% (active) |
| CC(=O)Nc1nonc1-c1nc2ccccc2n1Cc1ccccn1 | 4.24% |
| CCC(c1nnnn1C(C)(C)C)N(Cc1ccccc1)Cc1cc2ccc(C)cc2[nH]c1=O (stereo not drawn) | 12.1% |
| CCOC(=O)c1sc2nc(C)nc(SCC(N)=O)c2c1C | 9.11% |
| CC(C)n1c(SCC(=O)Nc2ccccc2N2CCCCC2)nc2c1c(=O)n(C)c(=O)n2C | 9.15% |
| CCn1c(CSc2nc(C)cc(C)n2)nnc1SCC(=O)Nc1cccc(C(F)(F)F)c1 | -10.6% |
| COc1ccccc1N1N=C(c2cccs2)CC1c1ccccc1 (stereo not drawn) | 38.4% |
| COc1cc2[nH]c(=O)c(C(=O)NCc3ccc4c(c3)OCO4)c(O)c2cc1OC | 4.8% |
| C=CCn1cnc2sc(C)c(-c3ccc(Cl)cc3)c2c1=O | 72.1% (active) |
| CC(C)NC(=S)NN=C1CCCCCCCCCCC1 | 68.3% (active) |
| c1ccc(C(c2ccccc2)N2CCN(Cc3nnnn3C3CCCCC3)CC2)cc1 | 56.5% |
| COc1cc(C2C(C#N)=C(N)Oc3c2c(C)nn3-c2ccccc2)ccc1OCC#N (stereo not drawn) | -22.9% |
| NC(=O)c1nnn(-c2ccc(S(=O)(=O)N3CCCCC3)cc2)c1N | 11.5% |
| CCCc1nc(SCC(=O)OCC)c2c(C)c(C)sc2n1 | 74% (active) |
| CC1CCCCN1CC(=O)NCc1ccc2c(c1)OCO2 (stereo not drawn) | 8.14% |
| CCOC(=O)c1c(-c2cccc(N)c2)cn2ccccc12 | -32.9% |
| COC(=O)CSc1nnc(-c2ccc3[nH]c(C)c(C)c3c2)o1 | -58.2% |
| CCOC(=O)C(C)NC(=O)c1cc2ccc(F)cc2[nH]1 (stereo not drawn) | -92.7% |
| O=C(CSc1nc(-c2ccco2)cc(C(F)(F)F)n1)Nc1ccc(Cl)cc1Cl | -110% |
| CC(=O)Nc1c[nH]c(=O)[nH]c1=O | -5.98% |
| Nc1nc(Br)c2ccccc2c1-c1ccc(F)cc1 | 62% (active) |
| Cc1cc(C)c2cc(C(c3nnnn3C(C)(C)C)N3CCCc4ccccc43)c(=O)[nH]c2c1 (stereo not drawn) | 26.2% |
| CCC(C)NC(=O)CSc1nc2cc3c(cc2cc1C#N)OCCO3 (stereo not drawn) | 33.9% |

| Compound | induction |
| --- | --- |
| CCOc1ccc2[nH]c(=O)c(CN(Cc3ccccc3)Cc3nnnn3C3CCCC3)cc2c1 | -7.93% |
| Cc1cccc2cc(CN(Cc3ccc4c(c3)OCO4)Cc3nnnn3C3CCCC3)c(=O)[nH]c12 | 42.4% |
| COc1cccc(-c2cnc(OC(C)(C)C)nc2OC(C)(C)C)c1 | 62% (active) |
| O=C(Nc1ccccc1N1CCN(c2ccccc2)CC1)c1cccc(F)c1 | 48.5% |
| CC(C)CCSc1ncnc2c1oc1nc3c(cc12)COC(C)(C)C3 | 29.9% |
| FC(F)(F)c1cccc(-c2cc3ccccc3nc2N2CCCC2)c1 | 65.5% (active) |
| Cc1cccc(-n2c(C)c3c(C)nnc(C)c3c2C)c1 | -24.2% |
| COc1ccc(NCc2nnc(SCC(=O)Nc3ccc(C)cc3)n2C)cc1 | 8.87% |
| Cc1ccc(Nc2cc(C)nc3c(C)ccc([N+](=O)[O-])c23)cc1 | 66.4% (active) |
| CCc1ccc(NC(=O)C2CCN(C(=O)c3cccs3)CC2)cc1 | 15.7% |
| Cc1c(CN(C)C(=O)CSc2nc(-c3cccs3)cc(C(F)(F)F)n2)cnn1C | 9.94% |
| CCn1c(Cc2ccccc2)nnc1SCc1nc2ccccc2c(=O)[nH]1 | 2.09% |
| CCOc1ccc(-c2nnc(-c3ccco3)o2)cc1 | -1.22% |
| CCOC(=O)c1c(-c2ccc(C)cc2C)csc1NC(=O)CSc1nnnn1C | 63.5% (active) |
| CC1(C)CC2CC(C)(CN2C(=O)c2ccc(Cl)cc2)C1 (stereo not drawn) | -5% |
| COc1cccc(CN(Cc2ccco2)Cc2cncn2C)c1 | -1.11% |
| O=c1cc(N2CCCCC2)c(-c2ccccc2)nn1Cc1cccc(F)c1 | 90% (active) |
| CCn1c(SCC(=O)Nc2ccc(C(=O)OC)cc2)nnc1-c1cccnc1 | -7.67% |
| CCn1c2cc(C)sc2c2cnn(CC(=O)Nc3ccc(F)cc3)c(=O)c21 | -32.1% |
| O=C(NCCO)C(=O)NCC1COc2ccccc2O1 (stereo not drawn) | -12.4% |
| Cn1c(=O)sc2cc(S(=O)(=O)NC3(c4ccccc4F)CC3)ccc21 | -176% |
| CC(C)(C)C(=O)c1cn(CC(=O)N2CCCCC2)c2ccccc12 | -9.2% |
| CC1(C)Cc2nc3sc4c(SCC(=O)NC(c5ccccc5)c5ccccc5)ncnc4c3cc2CO1 | 70.1% (active) |
| CCC(c1nnnn1C1CCCCC1)N(Cc1cccs1)Cc1cc2cc(C)cc(C)c2[nH]c1=O (stereo not drawn) | 75.2% (active) |
| C#CCN(N(C)c1ncc(C(F)(F)F)cc1Cl)S(=O)(=O)c1ccc2ccccc2c1 | 61.4% (active) |

| Compound | induction |
| --- | --- |
| CNCC(O)c1ccc(O)c(O)c1 (stereo not drawn) | 68.4% (active) |
| CCOc1ccc(/C=N/NC(N)=S)cc1 | -0.15% |
| CCOC(=O)c1c(-c2cccc(C)c2)csc1NC(=O)c1c(-c2ccccc2)noc1C | 34.1% |
| COc1ccc(CN(Cc2cc3c(cc2OC)OCO3)CC2CCCO2)c(OC)c1 (stereo not drawn) | -3.15% |
| O=C(NCc1ccco1)c1cc2sccc2n1Cc1ccc(F)cc1 | 41.1% |
| CCCNC(=O)C1COc2ccccc2O1 (stereo not drawn) | -4.2% |
| Cc1nc2nc(N)ccc2c(C)c1C | -9.42% |
| NC(=S)N/N=C/c1coc2cc(Cl)ccc2c1=O | 5.33% |
| CN(C)C(=O)CN1N=C(C(C)(C)C)Cn2c(cc3sccc32)C1=O | -24.7% |
| CSc1ncnc2sc(C)c(C)c12 | 68.5% (active) |
| C=CCn1c(=O)c(C(=O)Nc2cccc(C)n2)c(O)c2ccccc21 | 2.07% |
| CN(C)Cc1ccc(F)cc1Sc1cc(Cl)ccc1Cl | 75.3% (active) |
| COc1ccc(OC)c(CC(=O)N2CCC(c3ccc4c(c3)OCO4)CC2)c1 | -2.54% |
| Cc1cc(C#N)c(SCC(N)=O)nc1-c1ccc(F)cc1 | 65.8% (active) |
| COc1ccc(N(C(C)C(=O)N2CCN(C)CC2)S(C)(=O)=O)cc1 (stereo not drawn) | -14.6% |
| CC(=O)NCC(O)c1ccc([N+](=O)[O-])cc1 (stereo not drawn) | 1.39% |
| Cc1ccc2cc(C#N)c(SCC(=O)Nc3cccc(C)c3C)nc2c1 | -15.3% |
| C/C(=N\NC(=S)NC(C)C)c1ccc(C(C)(C)C)cc1 | 8.13% |
| Cc1ccc(C(=O)OC2CCCN(C)C2)cc1 (stereo not drawn) | 11.9% and -29.7% |
| COc1ccc(Cn2nnnc2CN(Cc2cc3cc(C)ccc3[nH]c2=O)C2CCCCC2)cc1 | 30.9% |
| CCc1nn(CC(=O)NCc2cccnc2)c(=O)c2cc3ccsc3n12 | 1.61% |
| Cc1nc2ccccc2c(C)c1C(=O)c1ccc(F)cc1 | 11.7% |
| O=C(CCSc1nc(-c2ccco2)cc(C(F)(F)F)n1)NC1CCCCC1 | -7.93% |
